Screening results: PubChem BioAssay, National Center for Advancing Translational Sciences (NCATS)
In the library only some 3.5% were active in any assay of this set; here they are far more common.
Sm TGR inh = inhibitors of Schistosoma mansoni thioredoxin glutathione reductase; purified TGR, DTNB reduction, TNB absorbance 405 nm; Potency, µM (series often up to 114 µM), for the others: top-dose activity change, negative = inhibition, most hits filed as inhibitors; 360,000 tested, 3% active; AID 485364; further: on the % scale 0 is the no-effect control and ±100 the full control effect; nearly all actives have a fitted effect of over 60% in size
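Kinetic colorimetric format: TGR-catalysed, NADPH-driven DTNB reduction monitored via TNB absorbance. Enzyme dispensed at 20 nM; compound exposure 15 min at room temperature before reaction start.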
RE007 growth inh = less growth of the S. pombe RE007 Vpr strain; 360,000 tested, 0.21% active; Potency, µM (doses to about 92.2 µM), inactives show at the highest dose activity change, negative = less growth, usual class: inhibitors; S. pombe RE007 Vpr strain, BacTiter-Glo ATP luminescence, 24 h; AID 651644; active means well fitted falling curve with a large enough effect; inconclusive means small, poorly fitted or top-dose-only effect; inactive means no such curve, though single readings can be large or run the other way; further: on the % scale 0 is the no-effect control and ±100 the full control effect; nearly all actives have a fitted effect of over 50% in size
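Fission yeast RE007 carrying one integrated HIV-1 vpr copy, seeded at OD 0.01 in PMG+AL medium with 23 nL pinned compound. Grown 24 h at 30 degrees; viability read by BacTiter-Glo luminescence after 5 min.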
Tb PYK inh = inhibitors of Trypanosoma brucei pyruvate kinase | Q57TT1 | AID 624173 | Potency, µM (titrated, usually from 76.8 µM), inactives show top-dose activity, negative = inhibition, usual class: inhibitors | 410,000 tested, 0.12% active | TbPYK enzyme, Kinase-Glo Plus ATP luminescence, 45 min; further: on the % scale 0 is the no-effect control and ±100 the full control effect; nearly all actives have a fitted effect of over 50% in size
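Luminescent Kinase-Glo Plus end-point after 45 min room-temperature reaction of T. brucei pyruvate kinase started with 130 uM ADP (final). Buffer TEA 50 mM pH 7.2 with KCl, MgCl2, BSA, Tween-20; titration-based qHTS with fitted concentration-effect curves.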
LmPK inhibitor = blocks Leishmania mexicana pyruvate kinase activity | 290,000 tested, 0.37% active | Q27686 | purified LmPK, Kinase-Glo ATP luminescence, 1 h | Potency, µM (doses to about 57.5 µM), for inactives: top-dose activity change, negative = inhibition, most hits filed as inhibitors | AID 1721; further: on the % scale 0 is the no-effect control and ±100 the full control effect
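Kinase-Glo luminescence read after 1 h RT reaction of 0.1 nM LmPK with 0.5 mM PEP and 0.1 mM ADP. Activity scaled between uninhibited and enzyme-free controls.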
NS1 function inh = blocks influenza NS1 protein function; Potency, µM (series often up to 46.1 µM), inactives show top-dose activity, positive = more growth; 270,000 tested, 0.4% active; calls by dose curve; further: actives are rising curves; nearly all actives have a fitted effect of over 50% in size
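Growth recovery, yeast-based: influenza A NS1 expressed in S. cerevisiae causes slow growth, and suppressors are detected by OD600. The parent strain without NS1 is used as positive control.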
FBPA Giardia inh = blocks Giardia fructose-bisphosphate aldolase activity; 290,000 tested, 0.71% active; purified Giardia FBPA; A8B2U2; AID 2451; Potency, µM (top dose mostly 59.6 µM), without a hit: at the top dose activity, negative = inhibition, hits mostly inhibitors; further: on the % scale 0 is the no-effect control and ±100 the full control effect; nearly all actives have a fitted effect of over 55% in size
Target sequence (A8B2U2 whole entry, looked up): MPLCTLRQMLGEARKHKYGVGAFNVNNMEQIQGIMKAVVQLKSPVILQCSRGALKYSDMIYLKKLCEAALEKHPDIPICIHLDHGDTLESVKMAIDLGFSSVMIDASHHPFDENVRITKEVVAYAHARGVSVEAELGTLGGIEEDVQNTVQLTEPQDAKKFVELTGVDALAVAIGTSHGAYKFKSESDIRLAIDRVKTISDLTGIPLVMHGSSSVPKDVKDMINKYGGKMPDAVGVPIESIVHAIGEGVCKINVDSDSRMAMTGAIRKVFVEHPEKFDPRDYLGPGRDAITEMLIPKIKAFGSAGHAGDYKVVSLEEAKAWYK
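40 nM FBPA preincubated 10 min at RT with compound (up to 57.5 uM final), then substrate plus GAPDH/TPI/NAD/arsenate coupling and diaphorase/resazurin added. Fluorescence read after 20 min at RT, 525/598 nm.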
Starred values were filed as active, the others as inactive; u = inconclusive; x = no result shown; ! = not confirmed by another sample; [ ] = remark or other dose. Unless noted, the call rests on the fitted dose curve; in most records, active means well fitted curve in the direction sought with a large enough effect; inconclusive means small, poorly fitted or top-dose-only effect, or another doubt; inactive means no such curve, though single readings can be large; an effect the other way counts as inactive or inconclusive. Potency means the concentration at half of the fitted maximal effect.

SMILES	Sm TGR inh	RE007 growth inh	Tb PYK inh	LmPK inhibitor	NS1 function inh	FBPA Giardia inh
COc1ccccc1-n1cnc2cc(C(=O)NCc3ccco3)ccc21	40µM*	-2%	-1%	-5%	-1%	0%
Cc1cc(Oc2ccc(N)cn2)cc(C)c1Cl	40µM*	28%	-9%	2%	0%	-6%
Cc1ccc(/C=C/C(=O)OCC(=O)NC(C)C)o1	50µM*	0%	-14%	-5%	x	0%
O=C(O)CCc1ccc(-c2ccc(Br)cc2)n1Cc1ccco1	50µM*	2%	-3%	3%	-77%	23%
COCc1ccc(-c2ccc3c(c2)c(C#Cc2ccsc2)c(-c2cc(OC)cc(OC)c2)n3C)cc1	-2%	-4%	2%	x	x	x
COc1ccc(-c2[nH]c(-c3ccc(OC)c(OC)c3)nc2SCC(=O)Nc2ccccc2)cc1	-1%	x	-7%	x	x	x
CCc1ccc(CCC(=O)Nc2nc(CC(C)=O)ns2)o1	40µM*	16%	-2%	3%	9%	-10%
O=C(NC1CCCC1)C(c1ccc(F)cc1)N(Cc1ccc(F)cc1)C(=O)CCl (stereo not drawn)	5.6µM*	8%	-14%	-3%	7%	-3%
O=C(Nc1cccc(Cl)c1)N1CCC(CN2CCOCC2)CC1	3%	x	2%	x	x	x
C=CCNC(=S)Nc1ccc(OC(=O)Nc2ccc(Cl)c(Cl)c2)cc1	35µM*	x	0%	6%	-158%	u
O=C(C1=NNC2C(=O)N(c3ccccc3)C(=O)C12)c1nc(Cl)ccc1Cl (stereo not drawn)	10%	25%	-1%	-3%	11%	0%
O=C(CSc1ccsc1[N+](=O)[O-])Nc1cc(F)ccc1F	35µM*	2%	4%	0%	x	-12%
CCN1/C(=C2\C(=O)N(C)C(=S)N2c2ccccc2)C=Cc2ccccc21	-15%	-28%	u	18µM*	-13%	-9%
Cc1nc2c(sc3nc4c(cc32)COC(C)(C)C4)c(=O)n1Cc1ccccc1	-16%	-1%	0%	5%	9%	0%
NC(=O)c1ccc(N=Cc2c(O)n(Cc3ccco3)c(=O)[nH]c2=O)cc1	40µM*	-18%	-15%	21%	7%	-12%
CCN(CC)CCCNC(=O)c1cn(CC(C)C)c(=O)c2c1c1ccccc1n2C	u	-16%	-6%	2%	1%	0%
Cc1ccc(CCNC(=O)CS(=O)Cc2nc(-c3ccccc3C)oc2C)cc1 (stereo not drawn)	-23%	x	-1%	x	x	x
CCCCN(CC)CCCNC(=O)c1cn(CC(C)C)c(=O)c2c1c1ccccc1n2C	32µM*!	-7%	-5%	3%	-4%	11%
O=C(CSC1CS(=O)(=O)c2cc([N+](=O)[O-])ccc21)NNC(=O)c1ccc(Cl)cc1 (stereo not drawn)	16µM*	-17%	3%	-7%	-5%	7%
Cc1ccccc1NN=Nc1nc2c([nH]1)c(=O)n(C)c(=O)n2C	56µM*	-16%	-28%	-15%	-3%	-21%
COc1ccc(Cn2c3nc4ccccc4nc3c3c(=O)n(Cc4ccco4)cnc32)cc1	16µM*	x	x	-5%	8.9µM*	-6%
CCc1cccc(CC)c1NC(=O)C(Cc1ccccc1)NS(=O)(=O)c1cccc2nsnc12 (stereo not drawn)	2%	x	0%	x	x	x
COC(=O)c1ccc(C(=O)OC)nc1	-4%	13%	12%	1%	-4%	1%
Cc1ccc(Nc2c3c(nc4nncn24)CCC3)cc1	u	x	4%	x	x	x
COC(=O)c1ccc(NC(=S)NC2CC2)cc1	16µM*	4%	4%	1%	2%	2%
SMILES	Sm TGR inh	RE007 growth inh	Tb PYK inh	LmPK inhibitor	NS1 function inh	FBPA Giardia inh
CCCCCCn1c(-c2cccs2)n[nH]c1=S	7%	-9%	2.8µM*	-29%	-28%	0%
COc1ccc(NC(=O)CCC(=O)c2cccs2)cc1Cl	-11%	4%	4%	4%	-4%	5%
CN1\C(=C/C=C/C=C/C=[N+](C)C)C(C)(C)c2ccccc21	1%	u	u	10µM*	x	-16%
Cc1ccc(-n2c(Cc3cccn3C)nnc2SCC(=O)NCc2ccco2)cc1	40µM*	-2%	-10%	6%	u	-3%
O=C(C1=NN[C@@H]2C(=O)N(c3cccc(C(F)(F)F)c3)C(=O)[C@H]12)c1cnccn1	18µM*	-3%	-7%	-9%	4%	-19%
O=C(NNS(=O)(=O)c1ccc(Cl)cc1)NC1CCCCC1	-29%	5%	-11%	7%	-2%	3%
CC(=O)c1cccc(NC(=S)NC(=O)c2cccc(Cl)c2)c1	40µM*	23%	-7%	0%	-7%	u
COc1ccc2cc1Oc1ccc(cc1)CC1c3cc(c(OC)cc3CCN1C)Oc1c(OC)c(OC)cc3c1C(C2)N(C)CC3 (stereo not drawn)	x	x	x	x	x	-3%
N/C(=N\OC(=O)c1ccccc1Cl)c1ccccc1	-2%	-21%	-17%	14µM*	-29%	-2%
CCOC(=O)CSc1nc2sc3c(c2c(=O)n1Cc1ccccc1)CCC(C(C)(C)C)C3 (stereo not drawn)	4%	x	-1%	x	x	x
CCN(CC)c1ccc(/C=C2\NC(=O)NC2=O)cc1	-7%	10%	-5%	2%	-4%	-9%
CC(C)OC(=O)CN1C(=O)S/C(=C/c2ccc(N3CCCCC3)o2)C1=O	6.3µM*	-12%	u	0%	-114%	u
COCCCNC(=O)Cn1c(=O)n(Cc2ccc(C(=O)NCc3ccc(C)cc3)cc2)c(=O)c2ccccc21	6%	x	2%	x	x	x
CCOc1ccccc1NC(=O)CSc1nc2c([nH]c3ccccc32)c(=O)n1-c1ccccc1	2%	x	-4%	x	x	x
CCCCn1c(-c2csc3ccccc23)n[nH]c1=S	-2%	5%	16µM*	14µM*	1%	10%
CCCOC(=O)C1=C(C)NC(=O)NC1c1cccc2ccccc12 (stereo not drawn)	4%	2%	2%	7%	2%	3%
C/C(=N\NC(=O)c1ccccc1O)c1cccc(NC(=O)c2ccccc2)c1	8%	-1%	8%	0%	-33%	-4%
O=C(O)CCc1ccc(-c2ccccc2)n1Cc1ccco1	32µM*	4%	-8%	5%	-39%	-1%
COc1ccc(S(=O)(=O)Nc2ccccc2)cc1	x	6%	-3%	x	x	x
Cc1ccc(-c2cc(-c3ccccc3)c(C#N)c(N)n2)o1	3.5µM*	u	u	-28%	-35%	u
COc1ccc(C(=O)N/N=C/c2ccc(N3CCOCC3)o2)cc1OC	7.9µM*	25%	32µM*	u	x	u
COc1ccc(/C=C/C(=O)c2c(O)cc(C)oc2=O)c(OC)c1	0%	0%	2%	14µM*	7%	-5%
Cc1cc(C)cc(NC(=O)C(=O)NCC(c2cccnc2)N2CCN(c3ccccc3)CC2)c1 (stereo not drawn)	6%	x	-2%	x	x	x
COc1cccc(CSc2nc3ccncc3[nH]2)c1	24%	u	-5%	25µM*	21%	-7%
COc1ccc(C)cc1NC(=O)c1ccc2c(c1)N(Cc1cccc(Cl)c1)C(=O)c1ccccc1S2=O (stereo not drawn)	-12%	x	3%	x	x	x
